This note sets out measurements from PubChem BioAssay (NCI).

“And” between values parts separate entries of the source, which are not always exact repeats. Identical values can stand only once. Compounds without any hit were thinned out: in the full panel of roughly 83,000, 20% have a hit.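 Note: values are percent growth. 100 is the growth of untreated cells, values between 100 and 0 indicate rising inhibition; between -100 and 0 indicates cell death.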 The source made the active and inactive calls. How the source made its calls: active means growth percent below 10; inactive means the rest.

In this experiment the test system is MDA-MB-468 breast. In words: NCI-60 one-dose screen, 48 h (100 = growth as untreated, 0 = no growth, -100 = all killed). The following applies: 10 µM unless noted.
Consider `CC1=C2[C@@H](CC1)[C@]1(C)O[C@@](C(C)C)(C[C@H]1OC(=O)CO)[C@H]2OC(=O)CCCc1ccccc1`, for which the growth is 88.3% (inactive). As for `O=c1[nH]c2c3ccncc3cc(-c3cccc(Cl)c3)c2c2cnccc12`, the growth was 42.1% (inactive). For `COc1cccc(CC(C)=C(c2ccc(OCCN(C)C)cc2)c2ccc(OCCN(C)C)cc2)c1`, the growth was -61.5% (active). Regarding `OC(COc1cccc2ccccc12)CN1CCN(c2ccccc2)CC1` (stereo not given), the growth is 77.6% (inactive). As for `CS(=O)(=O)c1ccc(-c2cnc3ccc(-c4cccc(S(C)(=O)=O)c4)nn23)cc1`, the growth is 6.54% (active). On to `CCCCc1ccc(C(N)=O)nc1`, for which the growth was 85% (inactive). To `O=c1c2cc(Br)cc(Br)c2nc(-c2ccc(Cl)cc2)n1/N=C\c1ccccc1F` belongs 79.1% (inactive). Consider `COc1ccc(-c2nn(-c3ccc(NC(=O)Nc4cc(C(F)(F)F)cc(C(F)(F)F)c4)cc3)cc2-c2ccncc2)cc1Cl`, for which the growth is -11.6% (active). The figure for `COc1cc2oc3cc(=O)cc4oc(-c5ccccc5)cc(c2c2c1CCC(c1ccccc1)O2)c43` (stereo not given) is 61.8% (inactive); for `O=c1cc(CSc2nnc(SCc3cc(=O)oc4c3ccc3ccccc34)o2)c2ccc3ccccc3c2o1` it is 110% (inactive).

Take `Clc1ccc(-c2nc(-c3cccs3)cn3ccnc23)cc1`: the growth is -11.1% (active). As to `CC(=O)Nc1nc2c(c(N)c1C#N)C(c1cccc(Cl)c1)C1=C(CCCC1=O)N2c1sc2c(c1C#N)CCCC2` (stereo not given), the growth was 47.7% (inactive). To `CN(C)c1ccc(C#Cc2c(F)cccc2Cl)cc1` belongs 8.33% (active).

Regarding `CN(C)S(=O)(=O)n1cnc([C@@H]2[C@@H]3C(=O)OC[C@@H]3C[C@]23N=CN(Cc2ccccc2)C3=O)c1`, the growth is 97.2% (inactive). The figure for `COc1ccc(OC)c(-c2nc(SCC(=O)c3ccc(C#N)cc3)[nH]c(=O)c2C#N)c1` is 94.3% (inactive). For `COc1c(N2CC3CCCNC3C2)c(F)cc2c(=O)c(C(=O)N/N=C/c3c[nH]c4ccccc34)cn(C3CC3)c12` (stereo not given), the growth is 100% (inactive). The figure for `O=NN(CC(=O)NNc1ccccc1)CC(=O)NNc1ccccc1` is 77.7% (inactive); for `COCCNC(=O)c1ccc(-c2nc3ccc4[nH]ncc4c3c3c2CCCC3)cc1` it is 4.81% (active). The figure for `Nc1ccc(Br)cc1C(F)(F)F` is 110% (inactive); for `C#C[C@]1(O)CC[C@H]2[C@@H]3CC=C4c5sc(-c6ccc(F)cn6)nc5CC[C@]4(C)[C@H]3CC[C@@]21C` it is 43.4% (inactive). To `N#Cc1cccc(C2C3=C(COC3=O)N(CCO)c3cc4c(cc32)CCC4)c1` (stereo not given) belongs 3.97% (active); to `CC(=O)Nc1cccc2c1CCCC2`, 100% (inactive) and 91.1% (inactive); to `C#CCN=C[C@]12CC[C@@H](C(=C)C)[C@@H]1[C@H]1CC[C@@H]3[C@@]4(C)CCC(=O)C(C)(C)[C@@H]4CC[C@@]3(C)[C@]1(C)CC2`, 40.3% (inactive). Turning to `CC[C@]12C=CCN3CC[C@@]4(c5ccc(OC)cc5N(C)[C@H]4[C@@](O)(C(=O)OC)[C@@H]1OC(=O)CCC(=O)O[C@H]1CC[C@H]4[C@@H]5CC[C@H]6CC(=O)CC[C@]6(C)[C@H]5CC[C@]14C)[C@@H]32`, the growth is 24.8% (inactive). The figure for `CCc1ccccc1-n1c(-c2ccc(Cl)cc2)cc(-c2ccc(Cl)cc2)c(C#N)c1=O` is 87.6% (inactive); for `O=C1/C(=C/c2ccc(OCCCOc3ccc(Cl)cc3)cc2)N=C2SCCCN12` it is 61.2% (inactive); for `Cc1ccccc1NC1CC(=O)N(c2ccc(Cl)cc2Cl)C1=O` (stereo not given) it is 105% (inactive). The figure for `CC(=O)c1c(C)nc(SCC(=O)Nc2cccc(O)c2)n1-c1ccc(Cl)cc1` is 79.7% (inactive); for `COC(=O)c1ccc2c(c1)c1c(C)c3cnccc3c(C)c1n2C` it is -38% (active). As to `N#Cc1c(N)nc(Nc2nc3ccccc3[nH]2)nc1-c1ccc(Cl)cc1`, the growth was 111% (inactive).

With `CC1C(=O)NC2=Nc3ccccc3C(=O)NN21` (stereo not given), the growth is 93.7% (inactive). To `COC(=O)C(CSC(c1ccccc1)(c1ccccc1)c1ccccc1)NC(=O)C(CC(N)=O)NC(=O)OCc1ccccc1` (stereo not given) belongs -17.7% (active); to `S=C(c1ccc2c(c1)OCO2)N1CCN(c2cccc(Cl)c2)CC1`, 6.42% (active). The figure for `CN=S(=O)(OCCCCCOS(=O)(=NC)c1ccc(C)cc1)c1ccc(C)cc1` (stereo not given) is 83.3% (inactive); for `c1ccc(Cn2cc3c(c2)-c2oncc2CC3)cc1` it is 47.2% (inactive); for `CCOc1cc(N)ccc1C(=O)NCCCN(CC)CC` it is 85% (inactive). Turning to `CC12CC(C#N)CCC1O2` (stereo not given), the growth is 111% (inactive).

In the case of `Cc1c[n+](Cc2ccc3ccccc3c2)cn1Cc1ccc2ccccc2c1`, the growth is -22.6% (active). To `C=CCn1c(SCC(=O)Nc2cccc(C(=O)/C=C/c3ccccc3)c2)nc2ccccc2c1=O` belongs 78.9% (inactive); to `O=C1NC(=O)C(c2coc3cc(Br)ccc23)=C1c1c[nH]c2ccccc12`, 3.29% (active).
